Several values for one entry are separate records, joined by “and”; a condition that tells them apart may be missing. Identical values can stand only once. The whole screen tested about 16,000 compounds, of which about 5,800 (36%) were called active. Roughly 23% stayed inconclusive and do not appear here. Calls follow the shape of the dose curve; as a rule, active = well fitted curve in the direction sought with a large enough effect; inconclusive = small, poorly fitted or top-dose-only effect, or effect the other way; inactive = no such curve, though single readings can be large or run the other way. Some of the results follow. The source holds several records for some structures; these can differ, active in one and inactive in another.
Each molecule was assayed against Cytochrome P450 2C19 (Homo sapiens) (UniProt P33261) (assay: Cytochrome panel assay with activity outcomes). Conditions: recombinant CYP, pro-luciferin dealkylation, luminescence, p450-cyp2c19; series mostly up to 57.1 µM; activity, negative = inhibition: at the top concentration.
Cytochrome P450 2C19 (Homo sapiens), sequence (P33261 whole entry, looked up): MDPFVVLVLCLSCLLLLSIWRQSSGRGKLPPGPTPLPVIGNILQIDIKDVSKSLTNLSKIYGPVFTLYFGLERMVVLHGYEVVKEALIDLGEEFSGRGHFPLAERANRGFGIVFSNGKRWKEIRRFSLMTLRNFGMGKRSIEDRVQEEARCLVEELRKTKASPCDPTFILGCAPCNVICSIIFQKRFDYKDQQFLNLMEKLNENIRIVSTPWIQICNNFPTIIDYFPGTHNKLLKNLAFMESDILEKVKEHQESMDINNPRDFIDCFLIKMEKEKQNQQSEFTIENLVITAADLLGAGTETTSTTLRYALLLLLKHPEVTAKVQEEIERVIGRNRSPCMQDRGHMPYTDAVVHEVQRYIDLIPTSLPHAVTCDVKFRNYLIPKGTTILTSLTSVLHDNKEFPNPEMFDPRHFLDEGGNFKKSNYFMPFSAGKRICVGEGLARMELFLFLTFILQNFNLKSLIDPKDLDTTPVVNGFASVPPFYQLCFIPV
`Cc1ccc(C(=O)C(OC(=O)CCC(=O)Nc2cccc(C)c2)c2ccccc2)cc1` (stereo unspecified) was tested, and the AC50 was 11.2 µM (active). With `COC(=O)[C@@]1(Cc2ccc(OC)cc2)[C@H]2c3cc(C(=O)N4CCCC4)n(CCn4cc([N+](=O)[O-])nc4C)c3C[C@H]2CN1C(=O)c1ccccc1` the “activity, negative = inhibition” value was -20% (inactive). `N#Cc1c2c(c(-n3cnc4ccccc43)n3c1nc1ccccc13)CCC2` was tested, and the “activity, negative = inhibition” value was -23.5% (inactive). For `O=C(c1cnc(N2CCN(c3ncccn3)CC2)c2ccccc12)N1CCN(c2ccccn2)CC1`, the AC50 was 5.01 µM (active). With `C/C(=N/NC(=O)c1ccc(C)s1)c1cccc(NC(=O)COc2ccc(Cl)cc2C)c1` the AC50 was 3.16 µM (active). For `O=S(=O)(NCc1cccnc1)c1ccc(Cl)nc1`, the AC50 was 31.6 µM (active). In the case of `CCNc1ncc2nc(C)c(=O)n(C[C@H]3CCCO3)c2n1`, the “activity, negative = inhibition” value is reported as 4.63% (inactive). In the case of `COc1ccc2c(c1)-c1ccccc1S(=O)(=O)N2C`, the AC50 is reported as 14.1 µM (active). In the case of `COc1ccc(CNc2ncnc3ccc(-c4c(C)noc4C)cc23)c(OC)c1`, the AC50 is reported as 10 µM (active). With `O=C(c1cnc(N2CCN(c3ncccn3)CC2)c2ccccc12)N1CCN(c2ncccn2)CC1` the AC50 was 10 µM (active). With `CSc1nsc(SCc2ccc(Cl)cc2)n1` the AC50 was 0.447 µM (active). `Cc1cnc(CNc2cc(-c3ccoc3)ncn2)cn1` was tested, and the “activity, negative = inhibition” value was -24.6% (inactive). `CC1=C(\C=C/C(C)=C/C=C\C(C)=C\C(=O)O)C(C)(C)CCC1` was tested, and the AC50 was 5.01 µM (active). `O=C(NCc1ccccc1)c1sc(=S)n2c1[nH]c(=O)c1ccccc12` was tested, and the AC50 was 11.2 µM (active). For `O=C(Nc1cccc(-c2nc3ccccc3s2)c1)c1ccc2c(c1)OCO2`, the AC50 was 7.08 µM (active). In the case of `Clc1ccccc1CNCC1CCC(CNCc2ccccc2Cl)CC1` (stereo unspecified), the AC50 is reported as 0.794 µM (active). `N#CC1(Nc2ccc(-c3ccc(NC4(C#N)CCCC4)cc3)cc2)CCCC1` was tested, and the “activity, negative = inhibition” value was 4.93% [at 11.4 µM] (inactive). With `CN1CCN(Cc2nc3cccc4c3c([n+]2[O-])-c2ccccc2-4)CC1` the activity, negative = inhibition was -13.4% [at 11.4 µM] (inactive). With `Cc1c(CCO)c(=O)n(C)n1C(=O)c1ccc(F)cc1` the AC50 was 17.8 µM (active). In the case of `CN(C)c1ncc2nc(-c3cccc(C#N)c3)c(=O)n(CCC#N)c2n1`, the AC50 is reported as “inactive”. With `C[C@@H]1C[C@@H]2[C@H]3CCC4=CC(=O)C=C[C@]4(C)[C@]3(Cl)[C@@H](O)C[C@@]2(C)[C@@]1(O)C(=O)CO` the “activity, negative = inhibition” value was 15.2% (inactive). `COCCNc1ncnc2ccc(-c3ccccc3OC)cc12` was tested, and the AC50 was 5.01 µM (active). For `CC(C)[C@@H]1[C@H]2CC[C@H](C2)[C@H]1N`, the AC50 was “inactive”. With `O=C(O)CSc1cc(C(F)(F)F)nc(-c2ccccn2)n1` the “activity, negative = inhibition” value was 18% (inactive). With `CCc1nnc(NC(=O)CCC(=O)NCc2ccccc2OC)s1` the “activity, negative = inhibition” value was 13.2% (inactive). In the case of `COc1ccc2c3c(ccc2c1)N[C@H](C(=O)O)CC3`, the activity, negative = inhibition is reported as 3.64% [at 11.4 µM] (inactive). In the case of `Cn1c(Sc2ccc(-c3cccnc3)n2C)ccc1-c1cccnc1`, the AC50 is reported as 1 µM (active). With `CCCN(CCC)CCCNC(=O)CS(=O)Cc1nc(-c2ccc(OC)c(OC)c2)oc1C` (stereo unspecified) the “activity, negative = inhibition” value was -24.7% (inactive). With `CCOC(=O)c1ccc(S(=O)(=O)Nc2ccc3cn[nH]c3c2)cc1` the AC50 was 3.16 µM (active). For `COCCn1c(Cc2ccccc2)nnc1SCc1nc2ccccc2c(=O)[nH]1`, the “activity, negative = inhibition” value was 56% (inactive). In the case of `C=CCN1C(=O)CN=C1Nc1ccccc1`, the “activity, negative = inhibition” value is reported as -10.4% (inactive). `CN[C@@H]1NC(=O)c2ccccc2N1Cc1ccc(F)cc1` was tested, and the activity, negative = inhibition was -2.68% [at 11.4 µM] (inactive). For `O=C(NC[C@@H](O)CO)c1c(I)c(C(=O)NC[C@@H](O)CO)c(I)c(N(CCO)C(=O)CO)c1I`, the activity, negative = inhibition was 8% [at 25.6 µM] (inactive). `COc1ccc(NC(C)=O)cc1NC(=O)CN1CCN(CC(=O)Nc2ccccc2Cl)CC1` was tested, and the AC50 was 7.94 µM (active). With `COCC(C)NCc1cccc(C)c1` (stereo unspecified) the “activity, negative = inhibition” value was -18% (inactive). For `COCCn1c(=S)[nH]c2cc(C(=O)NC(C)C)ccc2c1=O`, the AC50 was 15.8 µM (active). `C[C@H](O/N=C1/[C@H]2O[C@@H]2[C@@H](O)[C@H]2[C@H]1CCn1c(=O)n(-c3ccccc3)c(=O)n12)c1cn([C@H]2COC[C@H]2O)nn1` was tested, and the activity, negative = inhibition was 42.5% [at 11.4 µM] (inactive). For `Fc1ccccc1NC(=S)NCCc1ccccc1`, the AC50 was 3.16 µM (active). For `COc1ccc(CC(=S)N2CCOCC2)cc1OC`, the AC50 was 10 µM (active). In the case of `Cn1c(=O)c(-c2ccc(Cl)cc2)nc2cnc(Oc3cccc(Cl)c3)nc21`, the “activity, negative = inhibition” value is reported as 9.78% (inactive). `Cn1cccc1C(=O)N1CCC2(CC1)CN(c1ccncc1)C2` was tested, and the AC50 was 1.26 µM (active). With `Clc1cccc(Nc2ncnc3ccc(Br)cc23)c1` the AC50 was 5.01 µM (active). With `CCCC(=O)N1c2ccccc2C(N(C(C)=O)c2ccccc2)CC1C` (stereo unspecified) the AC50 was 15.8 µM (active). In the case of `CCOCCCNC(=O)C1CCN(S(=O)(=O)N2CC(C)CC(C)C2)CC1` (stereo unspecified), the “activity, negative = inhibition” value is reported as -22.9% (inactive). In the case of `CCCSc1nc(NCc2ccco2)c2c3c(sc2n1)COC(C)(C)C3`, the AC50 is reported as 7.08 µM (active). For `NC([N-]/N=C/c1ccccn1)=[S]=[Fe].O=S(=O)(O)O`, the activity, negative = inhibition was -35.2% [at 11.4 µM] (inactive). For `COc1ccc(CNc2ncncc2-c2ccccc2C(F)(F)F)c(OC)c1`, the AC50 was 1.58 µM (active). `Cc1cnc(CNc2nc(-c3ccc(C(=O)N(C)C)cc3)nc3ccccc23)cn1` was tested, and the “activity, negative = inhibition” value was -40.4% (inactive). In the case of `CC1(C)CC2(CC(c3cccs3)c3cc(Cl)c(O)cc3O2)NC(=S)N1` (stereo unspecified), the AC50 is reported as 2.82 µM (active). With `CO/N=C(\C)CCN1CCCCc2nc(C)c(C)cc21` the activity, negative = inhibition was -22.3% [at 11.4 µM] (inactive). For `O=C(c1ccccc1)C1CN(c2ccccc2)CC1c1ccc(Cl)cc1` (stereo unspecified), the AC50 was 3.98 µM (active). With `CS(=O)(=O)N1CCN(c2c(Cl)cccc2[N+](=O)[O-])CC1` the AC50 was 14.1 µM (active). In the case of `CCn1cnc2sc(C(=O)N3CCN(c4ccc(OC)cc4)CC3)c(C)c2c1=O`, the AC50 is reported as 10 µM (active). `Cc1noc(NS(=O)(=O)c2ccc(NC(=O)c3ccc(Br)o3)cc2)c1C` was tested, and the “activity, negative = inhibition” value was -25.5% (inactive). With `COc1ccc(-n2c(CNC(=O)c3ccc(S(=O)(=O)N4CCCC4)cc3)n[nH]c2=S)cc1` the “activity, negative = inhibition” value was -27.5% (inactive). For `CCOC(=O)c1c(C)nc2sc3c(=O)n(-c4ccc(C(C)=O)cc4)nnc3c2c1-c1ccc(Cl)cc1`, the “activity, negative = inhibition” value was -21.6% (inactive). `CCN1C(=O)[C@H]2[C@H]3[C@H](O)[C@H](O)C/C(=N/OCC(C)C)[C@@H]3CC[C@@H]2C1=O` was tested, and the activity, negative = inhibition was -7.39% [at 11.4 µM] (inactive). For `COc1ccc(NC(=O)CSc2nc(C)c3c(c2C#N)CCCC3)cc1`, the AC50 was 1.12 µM (active). In the case of `CCOC(=O)C1CCN(C(=O)c2ccccc2NC(C)=O)CC1`, the “activity, negative = inhibition” value is reported as -27.7% (inactive). For `COc1cccc(CNC(=O)CCNC(=O)Cn2ccc3ccccc3c2=O)c1`, the “activity, negative = inhibition” value was 1.62% (inactive). In the case of `Cc1ccc(C)c2sc(NC(=O)c3ccc(N4CCCCC4)c([N+](=O)[O-])c3)nc12`, the AC50 is reported as 2.82 µM (active). With `CN(C)CCOC(=O)c1ccc(N)cc1` the activity, negative = inhibition was -21.2% [at 11.4 µM] (inactive). `CCCCNC(=O)C(=O)NC(C)CCc1ccccc1` (stereo unspecified) was tested, and the AC50 was 14.1 µM (active). For `Cn1c(=O)c(CCc2ccccc2)nc2cnc(Oc3ccccc3)nc21`, the AC50 was 25.1 µM (active). `O=C(Nc1ccccc1C(=O)NCCc1ccccc1)c1ccco1` was tested, and the AC50 was 8.91 µM (active). For `N[C@@H](C(=O)O)c1ccc(C(=O)O)c(C(=O)O)c1`, the AC50 was 316 nM (active) and inactive and 3.16 µM (active). In the case of `C1CCN(CC[C@@H]2CCCCN2)CC1`, the activity, negative = inhibition is reported as 0.696% [at 11.4 µM] (inactive). For `Clc1ccc([C@H](Cn2ccnc2)OCc2csc3c(Cl)cccc23)c(Cl)c1`, the AC50 was 0.251 µM (active). With `Cc1ccc(CNC(=O)C2CC(c3ccccc3[N+](=O)[O-])=NO2)o1` (stereo unspecified) the AC50 was 7.94 µM (active). `CC(C)NCCOCCSc1ccc(Cl)cc1` was tested, and the AC50 was 15.8 µM (active). With `COc1ccc(C(=O)NC2CCN(C(=S)Nc3cccc(C)c3)CC2)cc1` the AC50 was 8.91 µM (active). In the case of `COc1ccc(CNc2cc(-c3cccnc3)ncn2)c(OC)c1`, the “activity, negative = inhibition” value is reported as -41.7% (inactive). `Cc1cnn(-c2cc(N/N=C/c3ccccc3)ncn2)c1` was tested, and the “activity, negative = inhibition” value was 21.7% (inactive). `CCC(C)(C)n1nnnc1C(C(C)C)N(Cc1ccco1)Cc1cc2cc3c(cc2[nH]c1=O)OCO3` (stereo unspecified) was tested, and the AC50 was 10 µM (active). For `CN(C)CCNc1nc2c(c(=O)n(C)c(=O)n2C)n1C`, the activity, negative = inhibition was -4.31% [at 11.4 µM] (inactive). For `Cc1noc(C)c1-c1nccc(N2CCN(C)CC2)n1`, the “activity, negative = inhibition” value was -29.2% (inactive). For `COc1ccc(CCNC(=O)CCCCCN2C(=O)c3ccccc3C2=O)cc1`, the AC50 was 2.51 µM (active). In the case of `C[C@@]1(C(NC(=O)c2cccs2)c2ccc(-c3ccccc3)cc2)C[C@H]1C1CCCCC1` (stereo partly specified), the AC50 is reported as “inactive”. `CC(=O)[C@@]1(O)Cc2c(O)c3c(c(O)c2[C@H](O[C@H]2C[C@H](N)[C@H](O)[C@H](C)O2)C1)C(=O)c1ccccc1C3=O` was tested, and the “activity, negative = inhibition” value was -27.6% (inactive). `O=C(NCC1CCCO1)c1nn2c(c1Cl)NC(c1ccc(F)cc1)CC2C(F)(F)F` (stereo unspecified) was tested, and the “activity, negative = inhibition” value was -14.1% (inactive). `Cc1ccccc1-c1nc(N(C)C)c2ccccc2n1` was tested, and the AC50 was 20 µM (active). With `O=S(=O)(c1ccc(F)cc1)n1ccc(-c2cnc(-c3ccccc3)s2)n1` the AC50 was 8.91 µM (active). For `Cc1cc(C)cc(NC(=O)CCc2nc3ccccc3[nH]2)c1`, the AC50 was 1.58 µM (active). For `Nc1nc2c(ncn2[C@@H]2C=C[C@@H](CO)C2)c(=O)[nH]1`, the activity, negative = inhibition was -3.48% [at 11.4 µM] (inactive). With `COc1cc(C)nc(N2CCCC(C(=O)Nc3cc(Cl)ccc3OC)C2)n1` (stereo unspecified) the AC50 was 0.126 µM (active). In the case of `Cc1sc(=NC(=O)c2ccco2)n(C)c1-c1ccccc1`, the AC50 is reported as 8.91 µM (active). In the case of `CC(C)OC(=O)CC12CN(C)CC(CC(=O)OC(C)C)(CN(C)C1)C2=O`, the “activity, negative = inhibition” value is reported as -21.7% (inactive). `C[C@@H](N)C(=O)O` was tested, and the “activity, negative = inhibition” value was -2.97% (inactive). `O=C(c1cc(-c2ccc(Cl)cc2Cl)on1)N1CCN(C(=O)c2ccco2)CC1` was tested, and the AC50 was 3.16 µM (active). `O=C(Cc1ccccc1)NC(=S)Nc1cc(C(F)(F)F)ccc1Cl` was tested, and the AC50 was 0.708 µM (active). With `COC(=O)CCSc1cc([N+](=O)[O-])cc2c1c(C1OCCS1)nn2-c1ccccc1` (stereo unspecified) the AC50 was 25.1 µM (active).
% is scaled to controls: 0 for no effect and ±100 for the full control effect.
